PubChem BioAssay (EPA / NIEHS)
Several values for one entry are separate records, joined by “and”; a condition that tells them apart may be missing. Identical values can stand only once. Some compounds were tested as several samples or in several runs, with calls that do not always agree. Activity calls are given as the source filed them. The calls were made as follows: active = hit-call score of the fitted dose curve at least 0.9, where 1 is the maximum; inactive = score below 0.9.

What was measured:
[1] = read-out: Urokinase-type plasminogen activator receptor (uPAR), PLAUR (gene 5329); experiment: BSK_4H_uPAR: BioMAP Diversity Plus: 4H Assay for Urokinase-type plasminogen activator receptor (uPAR) Biomarker Activity (AID 2283030); conditions: primary human endothelial cells (HUVEC); actives raise or lower the signal
Outline: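 Chemicals are dosed onto human vascular endothelial primary cells (umbilical vein). After 24 h, uPAR is read by ELISA. Gain or loss of signal is fitted relative to DMSO.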

[2] = read-out: Vascular endothelial growth factor receptor 2 (Homo sapiens) (UniProt P35968); experiment: BSK_4H_VEGFRII: BioMAP Diversity Plus: 4H Assay for Vascular endothelial growth factor receptor 2 (VEGFR2) Biomarker Activity (AID 2283031); conditions: primary human endothelial cells (HUVEC); actives raise or lower the signal;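 as to AC50: cell-surface VEGFR2 protein level quantified by ELISA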
Outline: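 VEGFRII levels on human vascular endothelial primary cells were determined by ELISA at 24 hours post-dosing, with gain- or loss-of-signal fitted against DMSO controls.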

[3] = read-out: Human Leukocyte Antigen - DR isotype (HLADR), HLA-DRA (gene 3122); experiment: BSK_BE3C_HLADR: BioMAP Diversity Plus: BE3C Assay for Human Leukocyte Antigen - DR isotype (HLADR) Biomarker Activity (AID 2283032); conditions: primary human bronchial epithelial cells; actives raise or lower the signal
Outline: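 Human primary bronchial epithelial cells (BE3C system) exposed to compound for 24 hours; cell-surface HLA-DR measured by ELISA, fitted bidirectionally relative to DMSO. Total protein by SRB in parallel cultures tracked cytotoxicity.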

[4] = read-out: Vascular cell adhesion molecule 1 (VCAM1), VCAM1 (gene 7412); experiment: BSK_4H_VCAM1: BioMAP Diversity Plus: 4H Assay for Vascular cell adhesion molecule 1 (VCAM1) Biomarker Activity (AID 2283033); conditions: primary human endothelial cells (HUVEC); actives raise or lower the signal
Outline: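 Primary human umbilical vein endothelial cells, 4H stimulation system, treated for 24 h; cell-surface VCAM-1 quantified by ELISA. Bidirectional fitting against DMSO; cytotoxicity tracked by SRB total-protein staining in parallel cultures.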

[5] = read-out: Interferon-gamma inducible Protein 10 (IP10), CXCL10 (gene 3627); experiment: BSK_BE3C_IP10: BioMAP Diversity Plus: BE3C Assay for Interferon-gamma inducible Protein 10 (IP10) Biomarker Activity (AID 2283034); conditions: primary human bronchial epithelial cells; actives raise or lower the signal
Outline: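 Primary human bronchial epithelial cells, with IP-10 measured by ELISA 24 hours after chemical dosing. Bidirectional fit against DMSO; cytotoxicity checked by SRB total protein staining in parallel cultures.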

[6] = read-out: Monokine induced gamma interferon (MIG), CXCL9 (gene 4283); experiment: BSK_BE3C_MIG: BioMAP Diversity Plus: BE3C Assay for Monokine induced gamma interferon (MIG) Biomarker Activity (AID 2283035); conditions: primary human bronchial epithelial cells; actives raise or lower the signal
Outline: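 MIG level was determined by ELISA after 24 h chemical treatment of primary human bronchial epithelial cells. Values were fitted bidirectionally with DMSO as the negative control and activity baseline.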

[7] = read-out: Plasminogen activator inhibitor-1 (PAI1), SERPINE1 (gene 5054); experiment: BSK_BE3C_PAI1: BioMAP Diversity Plus: BE3C Assay for Plasminogen activator inhibitor-1 (PAI1) Biomarker Activity (AID 2283037); conditions: primary human bronchial epithelial cells; actives raise or lower the signal
Outline: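 Primary human bronchial epithelial cells (BE3C system) exposed 24 h; PAI-1 quantified by ELISA. Parallel sulforhodamine B staining of total protein flags cytotoxicity. Bidirectional fit versus DMSO.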

[8] = read-out: Urokinase-type plasminogen activator receptor (uPAR), PLAUR (gene 5329); experiment: BSK_BE3C_uPAR: BioMAP Diversity Plus: BE3C Assay for Urokinase-type plasminogen activator receptor (uPAR) Biomarker Activity (AID 2283039); conditions: primary human bronchial epithelial cells; actives raise or lower the signal
Outline: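 Primary human bronchial epithelial cells dosed for 24 h; uPAR quantified by ELISA with bidirectional fitting against DMSO. Overt cytotoxicity assessed in parallel cultures by SRB total-protein staining (0.1% SRB, 560 nm).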

[9] = read-out: Interleukin-6 (IL6), IL6 (gene 3569); experiment: BSK_CASM3C_IL6: BioMAP Diversity Plus: CASM3C Assay for Interleukin-6 (IL6) Biomarker Activity for (AID 2283040); conditions: primary human coronary artery smooth muscle cells; actives raise or lower the signal
[10] = read-out: Tissue plasminogen activator (tPA), PLAT (gene 5327); experiment: BSK_BE3C_tPA: BioMAP Diversity Plus: BE3C Assay for Tissue plasminogen activator (tPA) Biomarker Activity (AID 2283041); conditions: primary human bronchial epithelial cells; actives raise or lower the signal
Outline: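 Primary human bronchial epithelial cells in the BE3C system, exposed to compound for 24 h. tPA was quantified by ELISA; DMSO served as baseline, with gain or loss of signal fitted. Cytotoxicity checked in parallel cultures by SRB total-protein staining.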

[11] = read-out: Interleukin-8 (IL8), CXCL8 (gene 3576); experiment: BSK_CASM3C_IL8: BioMAP Diversity Plus: CASM3C Assay for Interleukin-8 (IL8) Biomarker Activity (AID 2283042); conditions: primary human coronary artery smooth muscle cells; actives raise or lower the signal;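 also: IL-8 protein level quantified by ELISA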
[12] = read-out: Human Leukocyte Antigen - DR isotype (HLADR), HLA-DRA (gene 3122); experiment: BSK_CASM3C_HLADR: BioMAP Diversity Plus: CASM3C Assay for Human Leukocyte Antigen - DR isotype (HLADR) Biomarker Activity (AID 2283043); conditions: primary human coronary artery smooth muscle cells; actives raise or lower the signal;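 also: cell-surface HLA-DR protein level quantified by ELISA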
[13] = read-out: Macrophage colony-stimulating factor (MCSF), CSF1 (gene 1435); experiment: BSK_CASM3C_MCSF: BioMAP Diversity Plus: CASM3C Assay for Macrophage colony-stimulating factor (MCSF) Biomarker Activity (AID 2283044); conditions: primary human coronary artery smooth muscle cells; actives raise or lower the signal;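 also: M-CSF protein amount quantified by ELISA after 24 h exposure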
[14] = read-out: Low-density lipoprotein receptor (LDLR), LDLR (gene 3949); experiment: BSK_CASM3C_LDLR: BioMAP Diversity Plus: CASM3C Assay for Low-density lipoprotein receptor (LDLR) Biomarker Activity (AID 2283045); conditions: primary human coronary artery smooth muscle cells; actives raise or lower the signal;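 also: LDLR protein level on the cell surface quantified by ELISA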
[15] = read-out: Monocyte Chemoattractant Protein-1 (MCP1), CCL2 (gene 6347); experiment: BSK_CASM3C_MCP1: BioMAP Diversity Plus: CASM3C Assay for Monocyte Chemoattractant Protein-1 (MCP1) Biomarker Activity (AID 2283046); conditions: primary human coronary artery smooth muscle cells; actives raise or lower the signal;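 also: MCP-1 level quantified by ELISA 24 h after dosing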
[16] = BSK_CASM3C_Proliferation: Cell Proliferation Assessment in the BioMAP Diversity Plus: CASM3C Assay (AID 2283047); conditions: primary human coronary artery smooth muscle cells;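 also: sulforhodamine B total protein stain as relative cell number at 560 nm; sub-confluent cells exposed 48 h before staining; fitted both ways against DMSO so gain or loss of cell number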
[17] = read-out: Monokine induced gamma interferon (MIG), CXCL9 (gene 4283); experiment: BSK_CASM3C_MIG: BioMAP Diversity Plus: CASM3C Assay for Monokine induced gamma interferon (MIG) Biomarker Activity (AID 2283048); conditions: primary human coronary artery smooth muscle cells; actives raise or lower the signal;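 also: MIG protein level measured by ELISA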
[18] = read-out: serum amyloid A (SAA), SAA1 (gene 6288); experiment: BSK_CASM3C_SAA: BioMAP Diversity Plus: CASM3C Assay for serum amyloid A (SAA) Biomarker Activity (AID 2283049); conditions: primary human coronary artery smooth muscle cells; actives raise or lower the signal;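 also: SAA protein level quantified by ELISA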
[19] = read-out: urokinase plasminogen activator (uPA), PLAU (gene 5328); experiment: BSK_BE3C_uPA: BioMAP Diversity Plus: BE3C Assay for urokinase plasminogen activator (uPA) Biomarker Activity (AID 2283038); conditions: primary human bronchial epithelial cells; actives raise or lower the signal;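 also: uPA protein level quantified by ELISA in cell cultures; uPA read one day after compound addition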
Outline: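 Measured by ELISA: uPA from human primary bronchial epithelial cells 24 h after chemical treatment. Values derive from bidirectional curve fitting with DMSO serving as negative control. Total protein by SRB staining in parallel wells flagged overt cytotoxicity.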

Measured: AC50

O=S(=O)(OCC(F)F)C(F)(F)F
not listed: [19]
inactive: all other assays above

O=C(CC(=O)C(F)(F)C(F)(F)F)C(F)(F)F
not listed: [19]
inactive: all other assays above

FC(F)(F)C(F)(F)C(F)(F)C(F)(F)C(F)(F)C(F)(F)C(F)(F)C(F)(F)F
inactive: all assays above

O=C(O)C=C(C(F)(F)F)C(F)(F)F
active: [4] 15.2 µM and 5.95 µM | [9] 13.2 µM and 1.37 µM | [10] 8.7 µM and 1.53 µM | [12] 9.93 µM and 597 nM | [16] 30 µM | [17] 27.4 µM and 220 nM
not listed: [19]
inactive: all other assays above

FC(F)(F)C(F)(F)C(F)(F)C(F)(F)C(F)(F)C(F)(F)C(F)(F)I
not listed: [19]
inactive: all other assays above

FC(F)(F)C(F)(F)C(F)(F)C(F)(F)C(F)(F)C(F)(F)C(F)(F)C(F)(F)CCS
not listed: [19]
inactive: all other assays above

C=C(C)C(=O)OCC(F)(F)C(F)(F)C(F)(F)C(F)(F)C(F)(F)C(F)(F)C(F)(F)F
not listed: [19]
inactive: all other assays above

FC(F)(F)C(F)(F)C(F)(F)C(F)(F)CCI
active: [17] 18.7 µM
inactive: [1] | [2] | [3] | [4] | [5] | [6] | [7] | [8] | [9] | [10] | [11] | [12] | [13] | [14] | [15] | [16] | [17] | [18]

O=S(=O)(OCCOC(F)(F)F)C(F)(F)F
not listed: [19]
inactive: all other assays above

COC(=O)CCC(F)(F)C(F)(F)C(F)(F)C(F)(F)F
not listed: [19]
inactive: all other assays above

CCCCC(CC)COP(=O)(O)OCC(CC)CCCC (stereo unspecified)
active: [3] 29.3 µM and 31.6 µM | [5] 32 µM and 31.2 µM | [6] 32.8 µM and 29.5 µM | [7] 16.2 µM and 20 µM | [8] 5.24 µM | [10] 25.9 µM and 14.4 µM
inactive: [1] | [2] | [4] | [8] | [9] | [11] | [12] | [13] | [14] | [15] | [16] | [17] | [18]

FC(F)(F)C(F)(F)C(F)(F)C(F)(F)C(F)(F)C(F)(F)CCS
inactive: all assays above

O=C(O)C(F)(F)C(F)(F)C(F)(F)F
inactive: all assays above

CCCCCCCCC(F)(F)C(F)(F)C(F)(F)C(F)(F)C(F)(F)C(F)(F)F
inactive: all assays above

O=C(O)C(F)(F)C(F)(F)C(F)(F)C(F)(F)C(F)(F)C(F)(F)C(F)(F)C(F)(F)C(F)(F)C(F)F
active: [3] 10.5 µM | [4] 47.8 µM and 55.4 µM | [5] 8.14 µM and 8.37 µM | [6] 15 µM and 14.9 µM | [7] 14 µM and 12.1 µM | [8] 15.7 µM and 16.7 µM
not listed: [19]
inactive: all other assays above

OCC(F)(F)C(F)(F)C(F)(F)F
inactive: all assays above

FC(F)(F)C(F)(F)C(F)(F)C(F)(F)C(F)(F)C(F)(F)C(F)(F)Br
not listed: [19]
inactive: all other assays above

O=C(O)C(F)(F)C(F)(F)C(F)(F)C(F)(F)C(F)(F)C(F)(F)C(F)(F)C(F)(F)C(F)(F)C(F)(F)C(F)(F)C(F)(F)F
inactive: [1] | [3] | [5] | [6] | [7] | [8] | [9] | [10] | [11] | [12] | [13] | [14] | [15] | [16] | [17]
active: [2] 22 µM and 11.1 µM | [4] 3.66 µM and 1.18 µM | [12] 16.1 µM | [18] 2.34 µM and 3.54 µM

O=S(=O)(O)C(F)(F)C(F)(F)C(F)(F)C(F)(F)C(F)(F)C(F)(F)C(F)(F)F
not listed: [19]
inactive: all other assays above

CC(C)(C)C(=O)CC(=O)C(F)(F)C(F)(F)C(F)(F)F
inactive: all assays above

O=C(O)C(F)(F)C(F)(F)F
not listed: [19]
inactive: all other assays above

FC(F)(Br)C(F)(F)C(F)(F)C(F)(F)C(F)(F)C(F)(F)Br
not listed: [19]
inactive: all other assays above

FC(F)(F)C(F)(F)CNCC(F)(F)C(F)(F)F
inactive: all assays above

CCCCCCOC(=O)c1ccccc1O
active: [1] 38.5 µM and 44.3 µM | [4] 43.2 µM and 42.5 µM | [16] 33.5 µM and 24.5 µM
not listed: [19]
inactive: all other assays above

OCC(F)(F)C(F)(F)C(F)(F)C(F)(F)C(F)(F)C(F)F
inactive: all assays above
